# Data taken from the supplement of paper PMC10849652.
# About 8,800 targets were measured; listed, in parts, are those with a hit and a random draw of the rest. About 0.5% of all pairs of compound and target were hits. Unmarked numbers belong to inactive results.
# Assays:
# Experiment in all cases: log2 fold change, soluble protein after heating vs DMSO (PISA); higher = thermal stabilisation; K562 lysate, 10 uM; active = over 0.2 and 3.5 SD of the protein, either way, in both replicates (recomputed)
# vemurafenib = compound: CCCS(=O)(=O)Nc1ccc(F)c(C(=O)c2c[nH]c3ncc(-c4ccc(Cl)cc4)cc23)c1F [vemurafenib]
# Procedure, shortened: (§1)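 Following dounce homogenisation of K562 pellets in PBS pH 7.4 with 1 mM MgCl2, crude extract at 1 mg/mL protein was incubated for 30 min with 10 μM compound. Aliquots were then heated for 3 min over 48°C-58°C and pooled, NP-40 was added to 0.5% at 4°C, and soluble protein was recovered as the supernatant at 21,000xg for 90 min. Channel-sum-equalised TMTpro 16plex LC-MS/MS quantified this protein. Each value, from duplicates, is a log-two fold change in thermal stability relative to solvent controls.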
# [1] = compound: CCCS(=O)(=O)Nc1ccc(F)c(C(=O)c2c[nH]c3ncc(Cl)cc23)c1F
# Procedure, shortened: as §1
# barasertib = compound: CCN(CCCOc1ccc2c(Nc3cc(CC(=O)Nc4cccc(F)c4)[nH]n3)ncnc2c1)CCOP(=O)(O)O [barasertib]
# Procedure, shortened: as §1
# [2] = compound: CC[C@@H]1C(=O)N(C)c2cnc(Nc3ccc(C(=O)NC4CCN(C)CC4)cc3OC)nc2N1C1CCCC1
# Procedure, shortened: as §1
# volasertib = compound: CC[C@@H]1C(=O)N(C)c2cnc(Nc3ccc(C(=O)N[C@H]4CC[C@H](N5CCN(CC6CC6)CC5)CC4)cc3OC)nc2N1C(C)C [volasertib]
# Procedure, shortened: as §1
# [3] = compound: CCn1c(C(=O)N(C2CC2)C2CC2)cc2c3c(ncn3C)c(Nc3cc(C)n(C)n3)nc21
# Procedure, shortened: as §1
# [4] = compound: CCn1cc(-c2ccnc3[nH]c(-c4cccc(CN(C)C)c4)cc23)c(-c2ccc(NC(=O)N(C)C)cc2)n1
# Procedure, shortened: as §1
# [5] = compound: CN1CCC(CNc2ccc3ncc(-c4cccc(OC(F)(F)F)c4)n3n2)CC1
# Procedure, shortened: as §1
# saracatinib = compound: CN1CCN(CCOc2cc(OC3CCOCC3)c3c(Nc4c(Cl)ccc5c4OCO5)ncnc3c2)CC1 [saracatinib]
# Procedure, shortened: as §1
# sotrastaurin = compound: CN1CCN(c2nc(C3=C(c4c[nH]c5ccccc45)C(=O)NC3=O)c3ccccc3n2)CC1 [sotrastaurin]
# Procedure, shortened: as §1
# alvocidib = compound: CN1CC[C@H](c2c(O)cc(O)c3c(=O)cc(-c4ccccc4Cl)oc23)[C@H](O)C1 [alvocidib]
# Procedure, shortened: as §1
# Tubastatin A = compound: CN1CCc2c(c3ccccc3n2Cc2ccc(C(=O)NO)cc2)C1 [Tubastatin A]
# Procedure, shortened: as §1
# [6] = compound: CNC(=O)C1=CC=CC=C1NC2=NC(=NC=C2Cl)NC3=C(C=C(C=C3)N4CCOCC4)OC
# Procedure, shortened: as §1
# defactinib = compound: CNC(=O)c1ccc(Nc2ncc(C(F)(F)F)c(NCc3nccnc3N(C)S(C)(=O)=O)n2)cc1 [defactinib]
# Procedure, shortened: as §1
# [7] = compound: CNc1nc(-c2ccc3c(N)n[nH]c3c2)cc(N2C[C@@H](C(=O)NC3CCCCC3)CC[C@H]2C)n1
# Procedure, shortened: as §1
# encorafenib = compound: COC(=O)N[C@@H](C)CNc1nccc(-c2cn(C(C)C)nc2-c2cc(Cl)cc(NS(C)(=O)=O)c2F)n1 [encorafenib]
# Procedure, shortened: as §1
# [8] = compound: COC(=O)[C@H](CCSC)NC(=O)C1=C(C=C(C=C1)NC[C@H](CS)N)C2=CC=CC=C2
# Procedure, shortened: as §1
# alisertib = compound: COc1cc(Nc2ncc3c(n2)-c2ccc(Cl)cc2C(c2c(F)cccc2OC)=NC3)ccc1C(=O)O [alisertib]
# Procedure, shortened: as §1
# [9] = compound: COc1cc2nc(-c3cc(F)ccc3O)nc(N[C@@H]3CNC[C@H]3C(C)(C)O)c2cc1OC
# Procedure, shortened: as §1
# gefitinib = compound: COc1cc2ncnc(Nc3ccc(F)c(Cl)c3)c2cc1OCCCN1CCOCC1 [gefitinib]
# Procedure, shortened: as §1
# Chain of UniProt Q96L91 (Q96L91 whole entry, looked up): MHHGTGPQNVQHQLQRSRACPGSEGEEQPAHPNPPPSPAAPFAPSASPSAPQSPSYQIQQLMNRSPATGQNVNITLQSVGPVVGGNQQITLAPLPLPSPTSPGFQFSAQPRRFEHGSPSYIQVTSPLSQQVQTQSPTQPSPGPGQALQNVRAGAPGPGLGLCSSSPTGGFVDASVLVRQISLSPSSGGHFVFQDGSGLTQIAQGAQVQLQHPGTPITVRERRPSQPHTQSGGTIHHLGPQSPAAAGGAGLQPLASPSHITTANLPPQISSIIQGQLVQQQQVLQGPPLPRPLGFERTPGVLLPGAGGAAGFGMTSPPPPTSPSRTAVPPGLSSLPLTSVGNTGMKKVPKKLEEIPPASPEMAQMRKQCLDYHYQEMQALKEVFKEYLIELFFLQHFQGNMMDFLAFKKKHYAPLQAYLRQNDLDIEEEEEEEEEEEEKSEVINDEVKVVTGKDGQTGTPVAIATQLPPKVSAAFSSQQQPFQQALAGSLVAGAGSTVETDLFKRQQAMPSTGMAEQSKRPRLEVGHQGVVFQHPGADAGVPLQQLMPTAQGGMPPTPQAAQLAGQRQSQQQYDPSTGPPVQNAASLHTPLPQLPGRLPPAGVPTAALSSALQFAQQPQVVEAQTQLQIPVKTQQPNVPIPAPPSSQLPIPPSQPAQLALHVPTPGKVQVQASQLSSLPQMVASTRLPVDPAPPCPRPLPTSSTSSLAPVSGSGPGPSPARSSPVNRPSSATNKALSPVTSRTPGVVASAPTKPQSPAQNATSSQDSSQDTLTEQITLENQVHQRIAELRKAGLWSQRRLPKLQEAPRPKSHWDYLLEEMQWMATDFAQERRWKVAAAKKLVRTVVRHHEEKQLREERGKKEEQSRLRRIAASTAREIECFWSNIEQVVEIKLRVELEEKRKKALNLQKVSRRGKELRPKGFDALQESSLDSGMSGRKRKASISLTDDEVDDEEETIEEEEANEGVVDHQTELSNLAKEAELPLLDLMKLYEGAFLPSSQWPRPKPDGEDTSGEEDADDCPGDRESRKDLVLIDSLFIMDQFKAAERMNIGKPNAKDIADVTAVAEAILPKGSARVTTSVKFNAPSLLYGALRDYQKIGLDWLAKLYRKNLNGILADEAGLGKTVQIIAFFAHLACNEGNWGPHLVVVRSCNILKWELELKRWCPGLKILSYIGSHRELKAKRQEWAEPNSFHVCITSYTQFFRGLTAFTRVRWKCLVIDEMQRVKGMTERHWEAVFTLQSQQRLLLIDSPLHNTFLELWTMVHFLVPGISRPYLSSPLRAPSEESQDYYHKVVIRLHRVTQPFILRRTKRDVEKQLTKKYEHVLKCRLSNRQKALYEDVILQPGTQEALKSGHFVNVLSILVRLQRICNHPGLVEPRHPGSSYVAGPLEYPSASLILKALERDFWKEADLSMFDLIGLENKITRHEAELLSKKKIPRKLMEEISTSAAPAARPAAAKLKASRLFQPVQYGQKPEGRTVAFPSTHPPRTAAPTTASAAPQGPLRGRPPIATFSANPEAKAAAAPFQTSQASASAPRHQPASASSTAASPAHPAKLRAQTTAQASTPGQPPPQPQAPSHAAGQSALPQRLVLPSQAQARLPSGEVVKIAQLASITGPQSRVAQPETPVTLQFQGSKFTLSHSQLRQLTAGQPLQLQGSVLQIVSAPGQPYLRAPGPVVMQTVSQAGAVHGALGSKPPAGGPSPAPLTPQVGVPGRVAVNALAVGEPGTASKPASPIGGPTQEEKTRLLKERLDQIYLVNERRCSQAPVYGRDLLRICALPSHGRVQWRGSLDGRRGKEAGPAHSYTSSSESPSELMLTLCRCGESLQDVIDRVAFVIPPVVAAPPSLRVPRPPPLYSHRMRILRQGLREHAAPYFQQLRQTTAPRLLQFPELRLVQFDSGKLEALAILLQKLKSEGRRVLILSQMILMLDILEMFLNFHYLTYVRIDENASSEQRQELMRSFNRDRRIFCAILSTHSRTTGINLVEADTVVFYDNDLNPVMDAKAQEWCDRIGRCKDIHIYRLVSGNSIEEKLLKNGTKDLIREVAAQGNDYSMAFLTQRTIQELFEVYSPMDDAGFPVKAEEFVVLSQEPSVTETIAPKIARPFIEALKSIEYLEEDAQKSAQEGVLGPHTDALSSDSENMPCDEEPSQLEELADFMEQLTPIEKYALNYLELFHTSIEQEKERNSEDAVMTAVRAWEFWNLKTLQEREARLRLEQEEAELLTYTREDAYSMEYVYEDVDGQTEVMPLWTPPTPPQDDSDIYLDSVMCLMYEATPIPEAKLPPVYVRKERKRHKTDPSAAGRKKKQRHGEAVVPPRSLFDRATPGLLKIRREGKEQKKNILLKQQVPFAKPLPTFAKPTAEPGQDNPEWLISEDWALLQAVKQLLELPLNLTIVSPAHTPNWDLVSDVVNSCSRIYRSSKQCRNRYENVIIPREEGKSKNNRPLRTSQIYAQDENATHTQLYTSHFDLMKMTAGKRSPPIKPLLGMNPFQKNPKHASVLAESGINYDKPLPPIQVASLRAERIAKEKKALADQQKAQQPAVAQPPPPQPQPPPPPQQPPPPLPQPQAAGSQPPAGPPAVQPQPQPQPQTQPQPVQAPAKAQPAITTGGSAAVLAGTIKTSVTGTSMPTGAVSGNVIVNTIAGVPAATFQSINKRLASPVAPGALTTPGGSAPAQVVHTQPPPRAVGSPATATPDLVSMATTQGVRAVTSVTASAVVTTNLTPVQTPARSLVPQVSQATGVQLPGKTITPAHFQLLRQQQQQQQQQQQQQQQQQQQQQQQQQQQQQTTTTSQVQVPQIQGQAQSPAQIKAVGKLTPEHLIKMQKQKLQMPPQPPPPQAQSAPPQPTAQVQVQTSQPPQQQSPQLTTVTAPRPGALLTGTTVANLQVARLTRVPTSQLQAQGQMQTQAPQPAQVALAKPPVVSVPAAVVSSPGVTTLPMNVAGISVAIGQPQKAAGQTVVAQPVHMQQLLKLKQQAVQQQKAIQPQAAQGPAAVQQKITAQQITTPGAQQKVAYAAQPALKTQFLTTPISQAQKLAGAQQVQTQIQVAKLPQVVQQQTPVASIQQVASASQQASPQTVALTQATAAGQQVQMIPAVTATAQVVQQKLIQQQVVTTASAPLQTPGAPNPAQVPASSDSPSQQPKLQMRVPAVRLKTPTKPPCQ
# Chain of UniProt P0C2W1 (P0C2W1 whole entry, looked up): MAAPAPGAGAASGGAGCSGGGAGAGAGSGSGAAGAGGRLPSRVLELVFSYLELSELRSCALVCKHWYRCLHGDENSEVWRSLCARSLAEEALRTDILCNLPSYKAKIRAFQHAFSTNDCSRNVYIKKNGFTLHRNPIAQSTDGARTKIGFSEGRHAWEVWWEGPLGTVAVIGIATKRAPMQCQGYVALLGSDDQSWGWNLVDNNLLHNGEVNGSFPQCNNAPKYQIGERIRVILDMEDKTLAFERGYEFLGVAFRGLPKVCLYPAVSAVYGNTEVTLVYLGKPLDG
# Chain of UniProt Q9H4H8 (Q9H4H8 whole entry, looked up): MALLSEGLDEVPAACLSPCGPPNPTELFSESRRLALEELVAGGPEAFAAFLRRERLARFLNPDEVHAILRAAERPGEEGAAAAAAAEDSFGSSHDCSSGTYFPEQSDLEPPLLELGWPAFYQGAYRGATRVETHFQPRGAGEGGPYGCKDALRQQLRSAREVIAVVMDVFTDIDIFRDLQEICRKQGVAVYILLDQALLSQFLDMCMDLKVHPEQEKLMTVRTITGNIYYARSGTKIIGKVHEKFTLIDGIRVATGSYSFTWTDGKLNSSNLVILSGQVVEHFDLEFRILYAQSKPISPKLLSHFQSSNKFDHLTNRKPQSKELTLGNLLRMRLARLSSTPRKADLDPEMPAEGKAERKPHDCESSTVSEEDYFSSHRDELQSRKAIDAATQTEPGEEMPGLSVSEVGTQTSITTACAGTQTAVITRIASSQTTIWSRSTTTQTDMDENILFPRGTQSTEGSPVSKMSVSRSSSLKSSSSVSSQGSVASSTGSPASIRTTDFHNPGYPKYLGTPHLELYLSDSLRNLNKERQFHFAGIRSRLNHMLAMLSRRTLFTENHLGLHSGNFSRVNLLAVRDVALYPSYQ
# Chain of UniProt Q6PIW4 (Q6PIW4 whole entry, looked up): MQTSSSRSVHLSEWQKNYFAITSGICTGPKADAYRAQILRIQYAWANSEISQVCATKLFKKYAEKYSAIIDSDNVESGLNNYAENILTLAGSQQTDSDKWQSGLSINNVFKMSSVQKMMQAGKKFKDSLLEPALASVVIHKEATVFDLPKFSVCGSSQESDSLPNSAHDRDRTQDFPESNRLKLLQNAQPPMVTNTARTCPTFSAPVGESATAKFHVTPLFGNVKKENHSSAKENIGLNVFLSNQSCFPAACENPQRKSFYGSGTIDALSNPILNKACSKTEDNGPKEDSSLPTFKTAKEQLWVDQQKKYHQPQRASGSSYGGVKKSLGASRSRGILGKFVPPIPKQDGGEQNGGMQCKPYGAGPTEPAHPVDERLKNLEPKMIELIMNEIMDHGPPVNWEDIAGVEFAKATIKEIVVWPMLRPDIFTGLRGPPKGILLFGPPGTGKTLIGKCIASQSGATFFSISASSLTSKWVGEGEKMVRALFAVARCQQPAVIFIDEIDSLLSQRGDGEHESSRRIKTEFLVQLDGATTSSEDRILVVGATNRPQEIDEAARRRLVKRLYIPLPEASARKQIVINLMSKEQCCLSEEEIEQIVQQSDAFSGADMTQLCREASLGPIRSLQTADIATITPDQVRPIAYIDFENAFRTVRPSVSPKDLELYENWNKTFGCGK
# Chain of UniProt Q15717 (Q15717 whole entry, looked up): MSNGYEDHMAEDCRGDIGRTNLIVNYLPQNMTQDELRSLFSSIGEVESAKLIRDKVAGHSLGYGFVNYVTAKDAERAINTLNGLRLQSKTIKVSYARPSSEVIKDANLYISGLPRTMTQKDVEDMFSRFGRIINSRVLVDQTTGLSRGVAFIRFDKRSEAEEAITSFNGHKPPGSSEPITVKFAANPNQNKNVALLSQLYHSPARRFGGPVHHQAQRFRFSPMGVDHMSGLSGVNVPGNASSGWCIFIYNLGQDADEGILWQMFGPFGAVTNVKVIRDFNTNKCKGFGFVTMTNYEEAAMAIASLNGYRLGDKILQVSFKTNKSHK
Target,log2 fold change (vemurafenib),log2 fold change [1],log2 fold change (barasertib),log2 fold change [2],log2 fold change (volasertib),log2 fold change [3],log2 fold change [4],log2 fold change [5],log2 fold change (saracatinib),log2 fold change (sotrastaurin),log2 fold change (alvocidib),log2 fold change (Tubastatin A),log2 fold change [6],log2 fold change (defactinib),log2 fold change [7],log2 fold change (encorafenib),log2 fold change [8],log2 fold change (alisertib),log2 fold change [9],log2 fold change (gefitinib)
FAM83D (UniProt Q9H4H8),-0.015,0,0.074,0.045,-0.047,-0.01,-0.052,0.029,-0.008,0.032,-0.009,-0.044,0.005,-0.007,0.022,0.026,0.017,0.015,0.062,0.009
FBXO45 (UniProt P0C2W1),-0.064,0.088,0.031,-0.077,-0.04,0.062,-0.002,0.037,,0.028,-0.047,-0.162,-0.035,-0.009,,-0.062,-0.035,0.003,0.02,-0.002
EIF2B4 isoform 2 (UniProt Q9UI10),-0.034,0.02,0.006,-0.038,-0.017,-0.004,-0.02,0.002,0.006,-0.004,-0.015,-0.025,0.013,0.035,0.02,0.018,0.162,-0.014,0.016,0
GCDH (UniProt Q92947),0.031,0.025,-0.054,0.002,0.022,-0.003,-0.07,-0.077,-0.041,-0.041,0.018,-0.069,-0.049,0.004,0.057,-0.049,0.159,0.049,0.006,-0.004
DYNC1I2 isoform 2 (UniProt Q13409),-0.073,0.042,-0.123,0.132,-0.039,0.035,-0.022,0.082,-0.077,0.006,0.065,0.002,-0.02,0.001,-0.039,0.011,0.056,,0.096,
GABPB1 isoform 3 (UniProt Q06547),0.057,0.074,0.141,-0.048,-0.11,-0.016,-0.042,-0.028,-0.006,-0.022,-0.013,-0.299 (active),-0.055,-0.025,-0.039,-0.006,0.099,,0.016,
FAM114A2 (UniProt Q9NRY5),0.054,0.049,0.086,0.131,-0.013,0.014,0.049,-0.039,0.03,0.033,0.021,0.134,0,0.032,0.037,0.219,0.027,0.127,0.118,0.073
ELAVL1 isoform 2 (UniProt Q15717),0.035,0.024,-0.013,-0.03,-0.029,0.035,0.013,-0.083,-0.001,0.024,0.013,-0.187,0.05,-0.005,-0.011,0.018,0.166,0.019,-0.002,0.048
FTSJ3 (UniProt Q8IY81),-0.004,-0.011,0.006,0.011,-0.033,0.024,0,-0.005,0.015,-0.003,0.031,-0.073,-0.018,0.026,0.007,-0.028,0.031,0.005,-0.036,0.004
EIF2B5 (UniProt Q13144),-0.007,0.019,0.013,-0.012,-0.027,0.021,-0.065,-0.057,0.009,0.038,0.03,-0.06,0.04,0.022,0.023,-0.009,0.046,-0.004,0.005,-0.016
EEF1AKMT4 (UniProt P0DPD7),0.135,0.008,0.126,-0.025,-0.072,-0.035,-0.129,0.052,-0.033,-0.004,-0.029,-0.027,0.074,0.03,0.188,0.042,0.012,0.037,0.068,0.004
EP400 isoform 5 (UniProt Q96L91),-0.021,-0.007,-0.015,0.044,-0.042,-0.023,-0.007,0.011,0.01,-0.012,0.015,-0.022,0.037,0.01,0.035,-0.028,0.068,0.004,0.023,-0.055
FIGNL1 (UniProt Q6PIW4),-0.012,0.042,0.03,-0.063,-0.047,0.027,-0.108,0.036,0.006,-0.015,-0.018,-0.189,0.014,0.05,-0.018,0.041,0.069,-0.003,0.005,0.01
DYNC1I2 isoform 5 (UniProt Q13409),-0.015,0.013,-0.03,-0.012,-0.013,-0.016,-0.017,0.017,0.003,-0.034,0.002,0.007,-0.021,-0.011,0.012,-0.007,-0.012,-0.011,0.004,0.006
FAU (UniProt E9PR30),-0.009,-0.015,-0.17,0.005,-0.002,0.036,0.33 (active),-0.076,-0.042,-0.012,0.073,0.02,-0.087,0.003,0.013,-0.04,0.013,0.035,-0.016,-0.044
GFPT1 (UniProt Q06210),0.014,0.02,0.009,-0.026,-0.036,0.007,0.009,-0.042,0.009,-0.014,0.022,-0.075,0.011,0.01,0.012,-0.012,0.134,0.005,0.007,-0.013
